# Only some compounds are listed: those with a hit (about 2.7% of all), similar ones and a draw of the others.
# IDH1 R132H inh = blocks human mutant IDH1 R132H enzyme; IDH1-R132H enzyme, NADPH consumption, diaphorase/resazurin fluorescence; O75874; AID 602179; Potency, µM (top dose mostly 76.6 µM), without a hit: top-dose activity change, negative = inhibition, hits mostly inhibitors; hit rate 0.093% among 390,000; also: potency is read from the fitted curve at half-maximal effect; % is scaled to controls: 0 for no effect and ±100 for the full control effect; nearly all actives have a fitted effect of over 65% in size
#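 IDH1-R132H (0.5 ug/mL) preincubated 30 min with compound, then NADPH (0.016 mM) and alpha-KG (2 mM) added; 80 min at RT, pH 7.5. Remaining NADPH coupled via diaphorase/resazurin to fluorescence (540/590 nm); concentration-response curves normalized to no-enzyme control.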
# 12-LOX inh = inhibitors of human 12S-lipoxygenase ALOX12; Potency, µM (titrated, usually from 108 µM), for inactives: at the highest dose activity change, negative = inhibition, usual class: inhibitors; purified 12hLO, xylenol orange hydroperoxide absorbance; P18054; hit rate 1.1% among 580,000; also: potency is read from the fitted curve at half-maximal effect; % is scaled to controls: 0 for no effect and ±100 for the full control effect
# Target sequence (P18054 whole entry, looked up): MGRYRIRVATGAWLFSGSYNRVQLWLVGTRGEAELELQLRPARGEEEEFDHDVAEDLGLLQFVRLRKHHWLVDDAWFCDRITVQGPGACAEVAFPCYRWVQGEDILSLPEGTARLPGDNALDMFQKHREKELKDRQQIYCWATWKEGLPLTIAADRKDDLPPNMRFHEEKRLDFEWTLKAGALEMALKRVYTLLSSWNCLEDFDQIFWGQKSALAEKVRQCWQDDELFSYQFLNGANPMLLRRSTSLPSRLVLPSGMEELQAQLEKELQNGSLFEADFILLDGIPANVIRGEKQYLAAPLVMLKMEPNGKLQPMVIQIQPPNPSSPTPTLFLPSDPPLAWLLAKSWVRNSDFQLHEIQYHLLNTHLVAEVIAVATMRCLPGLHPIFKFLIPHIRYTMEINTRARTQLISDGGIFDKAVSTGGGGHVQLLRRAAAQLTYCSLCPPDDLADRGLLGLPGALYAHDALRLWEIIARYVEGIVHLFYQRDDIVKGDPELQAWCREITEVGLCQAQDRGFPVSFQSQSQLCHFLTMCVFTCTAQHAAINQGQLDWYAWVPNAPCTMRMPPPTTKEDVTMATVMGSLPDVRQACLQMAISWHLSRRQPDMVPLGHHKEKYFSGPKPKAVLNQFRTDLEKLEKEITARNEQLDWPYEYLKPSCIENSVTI
#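 Purified human 12hLO (150 nM final) in 25 mM Hepes, 0.01% Triton X-100, pH 7.0 was preincubated 15 min at room temperature with compound. Then 40 uM arachidonic acid was added, 30 min. Hydroperoxide was read by Fe-XO absorbance ratio 573/405 nm.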
# A549 tox = counter-screen for Nrf2 inhibitors: cytotoxicity in A549 cells; AID 504648; Potency, µM (doses to about 46 µM), inactives show top-dose activity change, negative = cytotoxicity, hits mostly inhibitors; hit rate 0.16% among 390,000; A549 ARE-Fluc cells, CellTiter-Fluor viability, 18-24 h; also: potency is read from the fitted curve at half-maximal effect; % is scaled to controls: 0 for no effect and ±100 for the full control effect
#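 Cytotoxicity counterscreen: CellTiter-Fluor fluorescence was measured in A549 ARE_Fluc cells after 18-24 h of compound exposure in a concentration series. The subsequent BugLite luminescent read reports ARE-luciferase activity.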
# Nrf2 ARE act = Nrf2 pathway activation; AREc32 ARE-luciferase reporter (MCF7-derived line), luminescence, 24 h; Potency, µM (top dose mostly 46.1 µM), for inactives: at the top dose activation, most hits filed as activators; hit rate 0.31% among 410,000; also: potency is read from the fitted curve at half-maximal effect; % of control where 0% means no effect; nearly all actives have a fitted effect of over 65% in size
#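 AREc32 cells carrying an ARE-driven firefly luciferase reporter were seeded at 1000 cells/well in OPTI-MEM with 5% FBS, then exposed to compound for 24 hr at 37 deg C. Luminescence was read with Steady-Glo after 30 min at RT.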
# LDHA block = LDHA (human) enzyme inhibition. P00338. purified LDHA, NADH/diaphorase-resazurin fluorescence; hits give low values. activity change, % (values are at about 110 or 230 µM). hit rate 0.15% among 480,000; in the data active = activity change below about -30%; inconclusive = mostly about -25% to -30%;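 also: plate controls were DMSO wells for no effect and wells without enzyme for full effect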
#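 Human LDH5 at 2 nM final in Tris HCl pH 7.4 with 0.06 mM NADH and 0.2 mM pyruvate, reacted 5 minutes at room temperature. Remaining NADH coupled via diaphorase/resazurin; resorufin fluorescence read at 0 and 20 minutes, normalized to enzyme-free and DMSO wells.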
# Nrf2 block = blocks Nrf2 signaling. A549 ARE-Fluc reporter, luciferase luminescence, 18-24 h. Potency, µM (highest dose often 46 µM), inactives show at the top dose activity change, negative = inhibition, usual class: inhibitors. hit rate 2.1% among 360,000; also: potency is read from the fitted curve at half-maximal effect; % is scaled to controls: 0 for no effect and ±100 for the full control effect; nearly all actives have a fitted effect of over 60% in size
#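 A549 ARE_Fluc cells (5000/well, 5% FBS OPTI-MEM) pre-incubated 2 h, then treated with compounds 18-24 h at 37C/5% CO2 in concentration-response. CellTiter-Fluor viability read first; BugLite luciferase luminescence after 15 min at room temperature gives Nrf2 activity.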
# Starred values were filed as active, the others as inactive; ? = inconclusive; . = not tested or not shown; ! = not active in a repeat; [ ] = remark or other dose. Unless noted, calls follow the shape of the dose curve; as a rule, active = well fitted curve in the direction sought with a large enough effect; inconclusive = small, poorly fitted or top-dose-only effect, or another doubt; inactive = no such curve, though single readings can be large; an effect the other way counts as inactive or inconclusive.
SMILES,IDH1 R132H inh,12-LOX inh,A549 tox,Nrf2 ARE act,LDHA block,Nrf2 block
Oc1ccc(N=Cc2ccc(OCc3ccccc3)cc2)cc1,25.7%,102.5%,?,14.1µM*,16.0,?
Cc1nc2cc(-c3ccc(Cl)cc3)nn2c(C)c1CCC(=O)NC(C)c1ccc2c(c1)OCCO2 (stereo not given),-6.0%,?,-4.2%,-3.0%,-1.5,13µM*
COC(=O)c1c(C(=O)OC)c(-c2ccc(C)cc2)n2c1CCC2,-1.9%,-8.3%,-11.3%,0.3%,-6.3,.
Cc1ccc(-c2c3c([nH]c(=S)c2C#N)CCCC3)o1,13.3%,?,.,-0.7%,10.7,0.4%
CCc1ccc(-c2nnn(CCC(=O)OC)n2)cc1,-2.6%,0.0%,0.8%,-2.2%,-4.3,3.26µM*
O=[N+]([O-])c1ccc(Cl)c(/C=N/N2CCN(c3ccccc3)CC2)c1,1.6%,3.0%,-0.2%,12.6µM*,0.0,8.6%
CCC1=C(OC(=O)N(CC)CC)N2C(=O)OC(=NCc3ccccc3)[C@]2(C)[C@H]2C1=CC[C@H]1C(=O)NC(=O)[C@H]12,1.8%[38.3 µM],-30.0%,-25.3%,1.4%,-2.1,18.4µM*
COc1ccc(-c2noc(Nc3ccc(OC)c(OC)c3)n2)cc1,.,-6.8%,.,.,.,.
Cc1cccc(C)c1NC(=O)CSc1ncnc2[nH]ncc12,3.8%,10.5%,-0.2%,-0.4%,-0.5,-10.7%
Cn1ccc2cc3c(cc21)CCN3C(=O)Nc1cccnc1,-0.4%,9.68µM*!,-6.8%,4.5%,-4.1,3.5%
C[n+]1ccc(/C=C/c2ccc3ccccc3c2)cc1,.,-0.2%,.,.,.,.
O=C(Cc1cccc2cccnc12)NCCc1ccccn1,.,?,.,.,0.4,.
COc1ccc(-c2[nH]ncc2CNC(=O)C(c2ccccc2F)N(C)C)cc1 (stereo not given),.,41.7%,.,.,.,.
CC(=O)N(C)C[C@@H]1Oc2ncc(Br)cc2C(=O)N([C@H](C)CO)C[C@@H]1C,-1.1%,-0.8%,.,-0.6%,-33.6*,.
OCCCNc1c2ccccc2nc2ccccc12,4.2%,-13.5%,?,-1.1%,3.7,8.2µM*
COc1cccc(Nc2nc(-c3ccccc3)cs2)c1,.,1µM*,.,.,8.5,.
CC(=O)c1cc(O)c2ccccc2c1O,22.4%,1.58µM*,-13.6%,19.8%,13.4,?
COc1ccc(/C=C/C(=O)c2ccc3c4c(cccc24)CC3)cc1,3.7%,5.0%,10.8%,?,1.3,?
Brc1ccccc1-c1nc(-c2ccccn2)no1,.,14.1µM*,.,.,-9.1,.
S=c1nc[nH]c2c1sc1nc(-c3ccccc3)c3c(c12)CCCC3,6.0%,44.7µM*,-0.3%,0.3%,-5.3,?
COc1ccc(C(=O)n2nc(-c3ccc(OC)cc3)nc2N)cc1,-1.3%,-18.0%,2.8%,2.0%,-0.1,?
CC(C)C[C@H](NC(=O)c1cccc2c1-c1ccccc1C2=O)C(=O)O,.,-20.9%,.,.,8.9,.
Oc1ccc(Cl)cc1-c1cc(-c2ccco2)[nH]n1,3.3%,?,-6.2%,?,20.5,10.9%
O=C(/C=C/c1ccc(-c2ccc(Cl)cc2Cl)o1)c1ccccc1,.,1.58µM*,.,.,-10.7,.
CCOc1ccc(C(C)=O)cc1COc1ccc2c(CC)cc(=O)oc2c1,.,?,.,.,-9.6,.
SMILES,IDH1 R132H inh,12-LOX inh,A549 tox,Nrf2 ARE act,LDHA block,Nrf2 block
O=C(NC(=S)NCc1ccco1)c1ccc(Br)cc1,1.0%,15.8µM*,4.6%,11.0%,-9.0,2.0%
COc1cc(C(=O)Nc2nnc(C(C)C)s2)cc(Cl)c1OCC(C)C,.,-8.6%,.,.,7.3,.
Cc1nc(N2CCN(C)CC2)c2c3c(sc2n1)CCCC3,-1.7%,3.2%,-26.1%,-0.1%,-3.4,?
CCCN(CCC)C(=O)CSc1nc2n[nH]c(C)c2c(=N)n1-c1ccc(OCC)cc1,4.2%,.,?,-0.5%,1.5,.
N#Cc1nc(N)nc(N2CCCCC2)n1,.,.,0.5%,.,-8.2,18.4µM*
Cc1ccc2c(Cl)c(C(=O)NC(C)c3ccncc3)sc2c1 (stereo not given),.,-18.4%,.,.,-2.0,.
Cc1ccsc1C(=O)N1CCC2(CC1)NC(=O)N(c1ccc(F)cc1)N2,.,2.24µM*,.,.,.,.
S=c1sc2c(s1)SCCCS2,.,31.6µM*,.,.,4.1,.
CCSC1=NC(C)(C)C=C(/C=C/c2ccc(Cl)cc2Cl)N1,4.7%,39.8µM*,11.1%,?,20.2,.
COc1cc(-c2nn3c(C4CCCCC4)nnc3s2)cc(OC)c1OC,0.8%,25.1µM*,-2.1%,3.4%,-4.2,-11.8%
Cn1nc(CC(=O)NC2CCCCCC2)c2ccccc2c1=O,9.2%,21.6%,-4.2%,0.3%,-3.1,18.4µM*
CC(C)Cn1nc(NC(=O)c2ccco2)c2cc3ccccc3nc21,2.5%,?,20.3%,4.9%,-5.9,16.4µM*
COc1ccc(NC(=O)c2nn(C)c(=O)c3ccccc23)cc1S(=O)(=O)N(C)C,.,15.3%,.,.,4.5,.
CSc1ncccc1C(=O)Nc1ccc2nc(C)sc2c1,22.7%,10.8%,-2.4%,-0.2%,-4.2,3.0%
NC(=O)c1c(NC(=O)c2ccc([N+](=O)[O-])o2)sc2c1CCCC2,-3.4%,-2.0%,2.1%,3.98µM*,-8.5,-2.4%
CC(=O)Nc1ccc(OC(C)C)cc1,.,8.6%,.,.,4.4,.
CCN(CC1COc2ccccc2O1)C(=O)CSc1nnnn1C1CCCC1 (stereo not given),.,-9.3%,.,.,4.8,.
C[C@@H](NC(=O)c1[nH]cnc1C(=O)Nc1ccc(Cl)cc1)c1ccccc1,-6.0%,?,18.4µM*,-5.6%,-9.8,5.8µM*
COCCn1c(N)c(C(=O)NCC2CCCO2)c2nc3ccccc3nc21 (stereo not given),6.3%,-2.7%,?,-0.1%,16.7,?

# Screening data from PubChem.
